Results reported in PubChem BioAssay (NCATS).
Results filed as inconclusive are left out. Active and inactive are the calls of the source. Unless noted, the call rests on the fitted dose curve; in most records, active means well fitted curve in the direction sought with a large enough effect; inconclusive means small, poorly fitted or top-dose-only effect, or another doubt; inactive means no such curve, though single readings can be large; an effect the other way counts as inactive or inconclusive.

Experiments:
[1] = biological target: Lysosomal acid glucosylceramidase (Homo sapiens) (UniProt P04062); assay: Glucocerebrosidase-p2 (AID 348; in the data active means potency below about 10 µM; further: potency means the concentration at half of the fitted maximal effect); details: purified GBA, blue fluorogenic substrate, 40 min
Lysosomal acid glucosylceramidase (Homo sapiens), sequence (P04062 whole entry, looked up): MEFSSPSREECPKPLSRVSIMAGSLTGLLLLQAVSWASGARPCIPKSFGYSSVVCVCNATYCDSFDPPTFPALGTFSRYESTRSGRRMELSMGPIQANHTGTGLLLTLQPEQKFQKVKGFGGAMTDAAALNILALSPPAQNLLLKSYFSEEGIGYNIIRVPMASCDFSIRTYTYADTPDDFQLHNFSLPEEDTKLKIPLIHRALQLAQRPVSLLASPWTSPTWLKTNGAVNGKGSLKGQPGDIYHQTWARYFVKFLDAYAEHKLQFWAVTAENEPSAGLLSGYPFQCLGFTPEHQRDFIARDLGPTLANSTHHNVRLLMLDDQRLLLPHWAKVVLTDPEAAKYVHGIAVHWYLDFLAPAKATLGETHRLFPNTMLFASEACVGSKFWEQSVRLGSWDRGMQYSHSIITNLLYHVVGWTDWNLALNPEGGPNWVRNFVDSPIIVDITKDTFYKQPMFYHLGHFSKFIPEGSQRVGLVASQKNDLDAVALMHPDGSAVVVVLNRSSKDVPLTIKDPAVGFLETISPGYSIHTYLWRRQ
Summary of the method: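 Compounds titrated from 0.6 nM upwards against 0.2 nM enzyme in pH 5.9 citric acid/KH2PO4, taurocholate, tween-20; blue fluorogenic substrate 80 uM, 40 min room temperature, stopped and read Ex 365/Em 440 for AC50.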

[2] = biological target: Cytochrome P450 1A2 (Homo sapiens) (UniProt P05177); assay: p450-cyp1a2 (AID 410; calls by dose curve; further: potency means the concentration at half of the fitted maximal effect); details: recombinant CYP1A2, luciferin-ME demethylation, luminescence; series mostly up to 57 µM
Cytochrome P450 1A2 (Homo sapiens), sequence (P05177 whole entry, looked up): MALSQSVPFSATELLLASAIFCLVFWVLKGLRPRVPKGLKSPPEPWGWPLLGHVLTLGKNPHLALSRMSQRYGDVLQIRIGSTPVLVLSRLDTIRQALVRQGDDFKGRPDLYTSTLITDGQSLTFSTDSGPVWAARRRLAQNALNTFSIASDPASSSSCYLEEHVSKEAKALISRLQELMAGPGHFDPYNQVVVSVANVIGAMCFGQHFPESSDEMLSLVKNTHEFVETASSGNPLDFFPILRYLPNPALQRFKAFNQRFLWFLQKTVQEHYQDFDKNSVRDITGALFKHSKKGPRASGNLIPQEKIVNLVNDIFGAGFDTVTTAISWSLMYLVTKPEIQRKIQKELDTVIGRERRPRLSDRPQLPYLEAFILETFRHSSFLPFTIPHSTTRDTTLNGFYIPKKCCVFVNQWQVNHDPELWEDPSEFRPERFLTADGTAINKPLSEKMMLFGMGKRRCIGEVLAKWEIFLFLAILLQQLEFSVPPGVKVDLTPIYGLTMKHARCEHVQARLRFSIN
Summary of the method: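 20nM CYP1A2 with 100uM Luciferin-ME (at Km) in 100mM KPO4; compound preincubated 10 min, NADPH regeneration added, 60 min at room temperature. Luciferin quantified by luminescence after detection reagent; normalized to 57 uM furafylline.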

[3] = NFAT Signaling Pathway (AID 444; active means well fitted curve in either direction with a large enough effect, not every such curve was filed as active;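 further: carbachol stimulus at about its EC50 of 1 µM final; on the % scale 0 is the no-effect control and ±100 the full control effect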); details: Jurkat NFAT-bla M1, carbachol, beta-lactamase ratio, 5 h; at 7.69 µM (top of the series) unless noted
Summary of the method: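 Jurkat cells carrying an NFAT-driven β-lactamase reporter and co-transfected muscarinic M1 receptor were treated with compound plus carbachol (1 uM final, an EC50 level) for 5 h at 37 °C. CCF4 loading followed for 1 h at RT; 460/530 nm ratio gave %activity.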

[4] = biological target: Glucocorticoid receptor (Homo sapiens) (UniProt P04150); assay: GR-GFP Redistribution (AID 450;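 active means compounds whose dose series gives a full or clear partial fitted curve of increased nuclear translocation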; further: potency means the concentration at half of the fitted maximal effect); details: U2OS GR-GFP nuclear translocation, laser cytometry, 2 h
Glucocorticoid receptor (Homo sapiens), sequence (P04150 whole entry, looked up, the tested form may be a part): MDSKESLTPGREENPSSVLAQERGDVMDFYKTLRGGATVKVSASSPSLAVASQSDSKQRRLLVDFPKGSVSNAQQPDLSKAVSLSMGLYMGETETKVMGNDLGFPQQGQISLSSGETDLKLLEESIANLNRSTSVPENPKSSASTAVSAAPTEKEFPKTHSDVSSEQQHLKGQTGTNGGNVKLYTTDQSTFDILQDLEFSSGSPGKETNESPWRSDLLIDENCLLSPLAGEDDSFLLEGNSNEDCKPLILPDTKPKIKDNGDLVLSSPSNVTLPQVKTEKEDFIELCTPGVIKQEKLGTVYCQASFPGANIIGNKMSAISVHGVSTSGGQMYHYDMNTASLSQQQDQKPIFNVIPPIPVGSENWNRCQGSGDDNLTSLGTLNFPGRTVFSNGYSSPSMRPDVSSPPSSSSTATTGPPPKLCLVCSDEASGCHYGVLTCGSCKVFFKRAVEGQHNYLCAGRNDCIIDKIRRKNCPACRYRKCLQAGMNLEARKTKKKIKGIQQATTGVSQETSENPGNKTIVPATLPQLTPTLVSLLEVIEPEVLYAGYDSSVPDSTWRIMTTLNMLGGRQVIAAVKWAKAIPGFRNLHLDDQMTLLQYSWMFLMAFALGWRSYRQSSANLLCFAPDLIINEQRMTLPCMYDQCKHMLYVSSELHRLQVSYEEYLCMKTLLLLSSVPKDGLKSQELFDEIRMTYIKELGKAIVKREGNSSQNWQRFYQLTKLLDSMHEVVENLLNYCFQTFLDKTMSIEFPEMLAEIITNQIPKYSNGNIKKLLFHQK

[5] = biological target: Glucocorticoid receptor (Homo sapiens) (UniProt P04150); assay: GR-EFC Redistribution (AID 451; calls by dose curve; further: potency means the concentration at half of the fitted maximal effect); details: CHO-K1 GR-EFC translocation, beta-gal luminescence, 2 h
Summary of the method: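 CHO-K1 cells stably expressing nuclear-localized β-gal enzyme acceptor and GR fused C-terminally to the enzyme donor fragment; ligand-driven nuclear translocation restores β-gal by complementation. Compounds titrated up to 46 uM final, 2 h at 37 °C; luminescence read.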

[6] = biological target: Mitogen-activated protein kinase 10 (Mus musculus) (UniProt Q61831); assay: JNK3 AlphaScreen Assay (AID 530; active means well fitted curve in either direction with a large enough effect, not every such curve was filed as active;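 further: kinase came from lysate of stimulated human HepG2 cells; signal reports phosphorylation of biotinylated GST-cJun 1-79 at Ser73 with 10 µM ATP; on the % scale 0 is the no-effect control and ±100 the full control effect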); details: JNK3 lysate, c-Jun phosphorylation; series mostly up to 57.1 µM
Summary of the method: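 Inhibitors reduce antibody binding to phosphorylated biotin-cJun, lowering AlphaScreen luminescence. Lysates from HepG2 cells pre-activated by IL-1beta plus TNF-alpha supplied JNK3; compounds were titrated.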

[7] = biological target: 3',5'-cyclic-AMP phosphodiesterase 4B (Homo sapiens) (UniProt Q07343); assay: qHTS Assay for Inhibitors of PDE-IV (AID 607; active means well fitted activation curve with a large enough effect in the main read-out, with a control signal flat, not every such curve was filed as active; further: % of control where 0% means no effect); details: HEK293 ACTOne CNG channel cells, membrane potential fluorescence; series mostly up to 22.9 µM
3',5'-cyclic-AMP phosphodiesterase 4B (Homo sapiens), sequence (Q07343 whole entry, looked up): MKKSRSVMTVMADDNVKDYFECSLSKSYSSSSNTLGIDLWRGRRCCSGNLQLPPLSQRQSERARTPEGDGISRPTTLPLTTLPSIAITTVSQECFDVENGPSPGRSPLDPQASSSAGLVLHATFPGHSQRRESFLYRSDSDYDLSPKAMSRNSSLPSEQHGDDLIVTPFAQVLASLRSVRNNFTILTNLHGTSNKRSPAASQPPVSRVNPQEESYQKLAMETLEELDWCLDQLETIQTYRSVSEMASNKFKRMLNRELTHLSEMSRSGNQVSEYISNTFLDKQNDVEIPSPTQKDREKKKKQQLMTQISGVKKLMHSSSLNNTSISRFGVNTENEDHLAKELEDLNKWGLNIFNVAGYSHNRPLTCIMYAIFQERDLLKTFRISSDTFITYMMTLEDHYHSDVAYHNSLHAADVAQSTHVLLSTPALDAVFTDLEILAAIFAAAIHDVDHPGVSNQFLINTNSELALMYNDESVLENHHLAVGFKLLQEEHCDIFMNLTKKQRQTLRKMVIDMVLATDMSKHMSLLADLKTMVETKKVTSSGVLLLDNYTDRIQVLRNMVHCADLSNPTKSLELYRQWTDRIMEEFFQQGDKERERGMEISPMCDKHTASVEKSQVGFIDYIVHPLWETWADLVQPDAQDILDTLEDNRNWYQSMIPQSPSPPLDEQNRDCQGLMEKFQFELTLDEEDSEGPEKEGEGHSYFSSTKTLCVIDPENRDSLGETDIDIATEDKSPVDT
Summary of the method: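 Live HEK293 cells with a modified cyclic nucleotide-gated (CNG) channel report intracellular cAMP via membrane-potential dye fluorescence (ex 535/em 590 nm). Endogenous PDE-IV was targeted. Compounds were tested at up to 22.9 uM final; RO 20-1724 100 uM served as control.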

[8] = biological target: Cytochrome P450 2C9 (Homo sapiens) (UniProt P11712); assay: qHTS Assay for Inhibitors and Substrates of Cytochrome P450 2C9 (AID 883); details: recombinant CYP2C9, luciferin-H luminescence, 60 min; series mostly up to 57.1 µM; further: on the % scale 0 is the no-effect control and ±100 the full control effect; nearly all actives have a fitted effect of over 60% in size
Cytochrome P450 2C9 (Homo sapiens), sequence (P11712 whole entry, looked up): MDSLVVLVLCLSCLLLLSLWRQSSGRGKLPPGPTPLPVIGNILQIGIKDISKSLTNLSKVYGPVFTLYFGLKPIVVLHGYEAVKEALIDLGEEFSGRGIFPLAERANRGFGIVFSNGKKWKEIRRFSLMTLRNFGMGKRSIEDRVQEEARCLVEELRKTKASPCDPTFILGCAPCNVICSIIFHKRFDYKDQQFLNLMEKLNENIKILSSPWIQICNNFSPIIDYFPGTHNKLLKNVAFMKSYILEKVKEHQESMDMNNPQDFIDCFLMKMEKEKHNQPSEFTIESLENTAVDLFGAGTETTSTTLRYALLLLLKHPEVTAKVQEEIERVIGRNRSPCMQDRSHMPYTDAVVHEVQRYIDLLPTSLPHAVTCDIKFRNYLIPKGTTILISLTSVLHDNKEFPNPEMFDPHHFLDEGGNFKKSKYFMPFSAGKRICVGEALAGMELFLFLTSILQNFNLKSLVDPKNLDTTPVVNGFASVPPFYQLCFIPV
Summary of the method: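 CYP2C9 deoxyluciferin hydroxylation, 37C, 60 min with NADPH regeneration; 10nM enzyme, 100uM Luciferin-H (KM). Glo detection reagent stopped reaction; luminescence normalized to sulphaphenazole (57uM) full inhibition.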

[9] = biological target: Cytochrome P450 3A4 (Homo sapiens) (UniProt P08684); assay: qHTS Assay for Inhibitors and Substrates of Cytochrome P450 3A4 (AID 884); details: recombinant CYP3A4, Luciferin-PPXE luminescence; series mostly up to 57.1 µM; further: on the % scale 0 is the no-effect control and ±100 the full control effect; nearly all actives have a fitted effect of over 50% in size
Cytochrome P450 3A4 (Homo sapiens), sequence (P08684 whole entry, looked up): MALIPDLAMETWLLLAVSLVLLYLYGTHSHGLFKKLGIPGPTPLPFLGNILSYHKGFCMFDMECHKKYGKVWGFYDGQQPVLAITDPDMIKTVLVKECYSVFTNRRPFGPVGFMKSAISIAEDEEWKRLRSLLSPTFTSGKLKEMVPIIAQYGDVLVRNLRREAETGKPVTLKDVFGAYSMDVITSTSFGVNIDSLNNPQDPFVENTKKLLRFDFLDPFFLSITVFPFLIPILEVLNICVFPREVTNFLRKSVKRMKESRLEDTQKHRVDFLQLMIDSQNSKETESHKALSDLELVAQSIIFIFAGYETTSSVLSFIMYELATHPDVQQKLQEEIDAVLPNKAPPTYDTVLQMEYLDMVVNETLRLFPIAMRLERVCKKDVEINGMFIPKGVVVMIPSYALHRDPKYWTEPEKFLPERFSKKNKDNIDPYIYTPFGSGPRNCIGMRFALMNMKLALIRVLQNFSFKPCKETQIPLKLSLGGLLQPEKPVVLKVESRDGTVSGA
Summary of the method: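 20 nM human CYP3A4 with 25 uM Luciferin-PPXE (at KM) in 200 mM KPO4, preincubated 10 min with compound; NADPH regeneration started a 60 min RT reaction. Luciferin detected by luminescence, normalized to 57 uM ketoconazole as full inhibition.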

[10] = qHTS Assay for Identification of Small Molecule Agonists for Hypoxia Response Element Signaling Pathway (AID 914; active means well fitted activation curve with a large enough effect in the signal ratio, with a control signal flat, not every such curve was filed as active; the % refers to the signal ratio; further: potency means the concentration at half of the fitted maximal effect; on activation: % of control where 0% means no effect); details: ME-180 HRE-bla reporter, beta-lactamase ratio, CoCl2, 17 h; activation: stronger effect = higher value
Summary of the method: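 HRE-bla ME-180 assay for agonist-like enhancement of an EC50 CoCl2 stimulus: 17 h at 37 degrees Celsius, CCF4 for 2.5 h, ratiometric 460/530 nm signal converted to %Activity and fitted to AC50.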

[11] = qHTS Assay for Lipid Storage Modulators (AID 1519; calls by dose curve); details: Drosophila S3 cells, BODIPY lipid droplet/cell ratio, laser cytometry, cells loaded with oleic acid; for activity change, negative = inhibition: at 57.5 µM (top of the series)
Summary of the method: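 Cells seeded at 5,000 per well were treated with compounds over a concentration series and loaded with oleic acid (400 uM, as added). Lipid droplet fluorescence (488 nm excitation, 500-530 nm channel) was read by laser-scanning cytometry and normalized to 20 uM Triacsin C.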

[12] = biological target: Dual specificity protein kinase CLK4 (Homo sapiens) (UniProt Q9HAZ1); assay: qHTS Assay for Inhibitors of CDC-like Kinase 4 (Kinase-Glo Assay) (AID 1770); details: recombinant Clk4, Kinase-Glo ATP depletion luminescence; series mostly up to 66.7 µM; further: nearly all actives have a fitted effect of over 65% in size; further: potency means the concentration at half of the fitted maximal effect
Dual specificity protein kinase CLK4 (Homo sapiens), sequence (Q9HAZ1 whole entry, looked up): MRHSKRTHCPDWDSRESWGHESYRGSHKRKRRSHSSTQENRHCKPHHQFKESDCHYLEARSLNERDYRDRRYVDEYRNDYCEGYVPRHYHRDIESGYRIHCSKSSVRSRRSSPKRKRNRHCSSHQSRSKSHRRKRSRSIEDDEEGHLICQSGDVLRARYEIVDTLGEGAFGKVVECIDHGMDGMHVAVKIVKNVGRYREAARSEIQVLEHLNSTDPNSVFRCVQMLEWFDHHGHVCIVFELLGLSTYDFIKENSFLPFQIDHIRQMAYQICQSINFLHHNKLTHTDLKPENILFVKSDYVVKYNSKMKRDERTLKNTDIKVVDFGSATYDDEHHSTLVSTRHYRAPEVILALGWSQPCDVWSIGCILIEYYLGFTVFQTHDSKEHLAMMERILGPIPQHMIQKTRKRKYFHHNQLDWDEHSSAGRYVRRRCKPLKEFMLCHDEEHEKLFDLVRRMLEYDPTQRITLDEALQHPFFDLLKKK
Summary of the method: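 25 nM Clk4 with 100 uM RS repeat peptide and 1 uM ATP (final) in Tris pH7.5, 10 mM MgCl2, 4.5 h at room temperature. Remaining ATP measured by Kinase-Glo luciferase luminescence.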

[13] = biological target: Dual specificity protein kinase CLK4 (Homo sapiens) (UniProt Q9HAZ1); assay: qHTS Assay for Inhibitors of CDC-like Kinase 4 (ADP-Glo Assay) (AID 1771); details: recombinant CLK4, ADP-Glo luminescence; series mostly up to 80 µM; further: nearly all actives have a fitted effect of over 70% in size; further: potency means the concentration at half of the fitted maximal effect
Summary of the method: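 25 nM Clk4 with 100 uM RS repeat peptide and 1 uM ATP (final) in buffer with 2 mM MgCl2, 0.5 mM EGTA, 2.5 mM DTT, 0.01% Triton X-100; 1 h at room temperature; ADP-Glo luminescence for ADP formed.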

[14] = biological target: Dual specificity protein kinase CLK4 (Homo sapiens) (UniProt Q9HAZ1); assay: qHTS Assay for Inhibitors of CDC-like Kinase 4 (ADP-FP Assay) (AID 1795); details: Transcreener ADP fluorescence polarization; series mostly up to 50 µM; further: nearly all actives have a fitted effect of over 60% in size; further: potency means the concentration at half of the fitted maximal effect
Summary of the method: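 Recombinant Clk4 (6.25 nM) phosphorylated 100 uM RS repeat peptide with 1 uM ATP in 25 mM Tris pH 7.5, 10 mM MgCl2, 0.5 mM EGTA, 2.5 mM DTT, 0.01% Triton X-100 for 1 h. ADP was detected by Transcreener ADP2 competitive fluorescence polarization after 30 min at room temperature.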

[15] = biological target: Ubiquitin carboxyl-terminal hydrolase 1 (Homo sapiens) (UniProt O94782); assay: Inhibitors of USP1/UAF1: Pilot qHTS (AID 504865); details: purified USP1/UAF1, Ub-rhodamine cleavage fluorescence; series mostly up to 54.9 µM;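 further: rhodamine fluorescence freed from ubiquitin-rhodamine substrate followed over time; top concentration of the series differs between compounds; on the % scale 0 is the no-effect control and ±100 the full control effect; nearly all actives have a fitted effect of over 35% in size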
Ubiquitin carboxyl-terminal hydrolase 1 (Homo sapiens), sequence (O94782 whole entry, looked up): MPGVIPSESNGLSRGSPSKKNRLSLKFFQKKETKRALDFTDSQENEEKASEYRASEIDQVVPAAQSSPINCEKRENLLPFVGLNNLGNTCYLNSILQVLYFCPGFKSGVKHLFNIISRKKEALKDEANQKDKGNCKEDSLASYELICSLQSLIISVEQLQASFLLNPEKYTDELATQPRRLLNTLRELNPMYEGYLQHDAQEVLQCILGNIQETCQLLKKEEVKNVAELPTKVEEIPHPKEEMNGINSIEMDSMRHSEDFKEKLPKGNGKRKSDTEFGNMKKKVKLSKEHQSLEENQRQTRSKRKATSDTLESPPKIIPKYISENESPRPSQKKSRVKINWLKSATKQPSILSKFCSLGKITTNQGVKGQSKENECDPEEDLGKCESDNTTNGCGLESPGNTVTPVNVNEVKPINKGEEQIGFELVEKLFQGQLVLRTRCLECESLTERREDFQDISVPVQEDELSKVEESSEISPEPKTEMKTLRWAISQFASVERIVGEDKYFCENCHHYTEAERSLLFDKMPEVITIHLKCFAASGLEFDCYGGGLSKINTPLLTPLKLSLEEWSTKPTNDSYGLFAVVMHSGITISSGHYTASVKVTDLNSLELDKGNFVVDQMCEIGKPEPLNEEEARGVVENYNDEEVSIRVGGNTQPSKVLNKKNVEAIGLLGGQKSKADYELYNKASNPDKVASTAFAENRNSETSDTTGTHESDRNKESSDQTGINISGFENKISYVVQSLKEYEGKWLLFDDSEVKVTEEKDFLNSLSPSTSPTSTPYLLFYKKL
Summary of the method: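 USP1/UAF1 complex at 1 nM preincubated 15 min at room temperature with compound, then Ub-Rho substrate added at 150 nM final. Fluorescence (480/540 nm) read kinetically in 50 mM HEPES pH 7.8, 0.5 mM EDTA, 1 mM TCEP, 0.1 mg/ml BSA, 0.01% Tween-20.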

[16] = Primary qHTS for small molecule stabilizers of the endoplasmic reticulum resident proteome: Secreted ER Calcium Modulated Protein (SERCaMP) assay (AID 1508630); details: SH-SY5Y GLuc-SERCaMP (Gaussia luciferase released on ER calcium loss) secretion, thapsigargin, luminescence; series mostly up to 38.4 µM; further: on the % scale 0 is the no-effect control and ±100 the full control effect
Summary of the method: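 GLuc-SERCaMP-expressing SH-SY5Y cells, pretreated 16 h with compound, are challenged with thapsigargin to empty ER calcium stores; after 4 h, coelenterazine is added directly to the medium and luminescence is imaged.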

[17] = Stat Signaling Pathway (AID 446; active means well fitted curve in either direction with a large enough effect, not every such curve was filed as active;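 further: ME-180 cervical cancer cells given 40 pM IL-6 alongside compound; SIE-controlled beta-lactamase reporter measured as 460/530 nm FRET emission ratio; on the % scale 0 is the no-effect control and ±100 the full control effect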); details: ME-180 SIE beta-lactamase reporter, IL-6 stimulated, 5 h; at 7.69 µM (top of the series) unless noted
Summary of the method: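 IL-6/STAT signaling read in ME-180 cells via an SIE beta-lactamase reporter. Stimulus was 40 pM IL-6 (its AC50) for 5 hrs, so both activation and inhibition register.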

[18] = biological target: Cytochrome P450 3A4 (Homo sapiens) (UniProt P08684); assay: qHTS Assay for Activators of Cytochrome P450 3A4 (AID 885); details: recombinant CYP3A4, Luciferin-PPXE luminescence, 60 min; series mostly up to 57.1 µM; further: nearly all actives have a fitted effect of over 65% in size
Summary of the method: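 Quantitative HTS format: compounds preincubated with 20nM human CYP3A4 and Luciferin-PPXE substrate at KM, reaction started by NADPH regeneration, stopped after 60 min, luciferase luminescence read 20 min later.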

[19] = AP1 Signaling Pathway (AID 357; active means well fitted curve in either direction with a large enough effect, not every such curve was filed as active); details: ME-180 (cervical carcinoma) AP-1-bla reporter, EGF-induced, beta-lactamase ratio, 5 h; at 7.69 µM (top of the series) unless noted
Summary of the method: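 Read-out was the 460nm/530nm emission ratio (excitation 405nm) after CCF4 loading for 2.5 hours at room temperature. Cells carried an AP-1-driven beta-lactamase reporter, were stimulated with EC50 EGF plus compound for 5 hours, and AC50 values came from titrations.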

[20] = measured here: cell count channel max response
[21] = measured here: lipid channel max response

Cn1c(=O)c(-c2ccc(Cl)cc2)nc2cnc(N3CCOCC3)nc21
inactive: Potency [1] > 11.4 µM | activity change, negative = inhibition [3] 26.9% | Potency [4] > 9.22 µM | Potency [5] > 46 µM | outcome [6] | Potency [7] | Potency [8] | Potency [9] | activity change, negative = inhibition [11] 6.96% | Potency [12] | Potency [13] | Potency [14] | Potency [15] | Potency [16]
active: Potency [2] 2.51 µM | Potency [10] 2.51 µM
17.6%: max response [11, 21]
10.9%: max response [11, 20]

CCNc1ncc2ncc(=O)n(Cc3cccs3)c2n1
16.4%: max response [11, 21]
12.7%: max response [11, 20]
active: Potency [2] 2 µM | Potency [12] 3.16 µM | Potency [13] 5.62 µM | Potency [14] 5.01 µM
inactive: Potency [1] > 11.4 µM | activity change, negative = inhibition [3] -8.48% | activity, negative = inhibition [17] -24.4% | Potency [4] > 9.22 µM | Potency [5] > 46 µM | outcome [6] | Potency [7] | Potency [18] | activation [10] -28.8% | activity change, negative = inhibition [11] 5.21% | Potency [15] | Potency [16]

CNc1nc(-c2ccccc2CN(C)C)nc2ccccc12
inactive: Potency [1] > 11.4 µM | activity change, negative = inhibition [3] -2.05% | activity, negative = inhibition [17] 17.3% | Potency [4] > 46 µM | Potency [5] > 46 µM | outcome [6] | Potency [18] | activity change, negative = inhibition [11] 1.92% | Potency [12] | Potency [13] | Potency [14] | Potency [15] | Potency [16]
7.86%: max response [11, 20]
7.77%: max response [11, 21]
active: Potency [2] 3.16 µM

Cc1cnc(CNc2ncnc3ccc(-c4c(C)noc4C)cc23)cn1
7.19%: max response [11, 21]
active: Potency [10] 3.98 µM | Potency [12] 2.51 µM | Potency [13] 2.82 µM | Potency [14] 3.55 µM
inactive: Potency [1] > 11.4 µM | activity change, negative = inhibition [19] 12.8% | Potency [4] > 46 µM | Potency [5] > 46 µM | Potency [7] | activity change, negative = inhibition [11] 0.208% | Potency [15] | Potency [16]
8.76%: max response [11, 20]

COc1ccc(-n2c(=O)c(-c3ccc(Cl)cc3)nc3cnc(N4CCNCC4)nc32)cc1
9.83%: max response [11, 20]
active: Potency [2] 12.6 µM
inactive: Potency [1] > 11.4 µM | Potency [5] > 46 µM | Potency [7] | activity change, negative = inhibition [11] 5.55% | Potency [12] | Potency [13] | Potency [14] | Potency [15] | Potency [16]
16.5%: max response [11, 21]
